Among the data in PubChem BioAssay (NCI) are growth values, retold here.

The panel holds about 83,000 compounds, 20% with a hit somewhere; the sample as a whole holds those more often.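 Cell lines were cultured in 96-well plates, exposed to a single compound concentration, and assessed for percent growth 48 hours later.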 Calls of active or inactive are those of the source. Rule for the calls: active = growth percent below 10; inactive = the rest.

The test system of the assay is UACC-62 melanoma. In words: NCI-60 one-dose screen, 48 h (100 = growth as untreated, 0 = no growth, -100 = all killed). As to conditions: 10 µM.
With `O=S(=O)(NCCCNc1nccc(-c2c(-c3ccc(F)cc3)nc3sccn23)n1)c1ccc2ccccc2c1`, the growth was 45% (inactive).

Regarding `O=C(Nc1cccc(-n2cc(-c3ccncc3)c(-c3ccc(O)c(Cl)c3)n2)c1)c1ccc(Cl)c(Cl)c1`, the growth is 51.1% (inactive).

Turning to `Cc1ccc(C)c(C(O)(c2cc(C)ccc2C)C2(O)CCCCC2)c1`, the growth was 89.7% (inactive).

Consider `O=C(/C=C/c1cc2ccccc2[nH]c1=O)c1ccc2c(c1)OCO2`, for which the growth is 90.5% (inactive).

On to `O=C(Nc1cccc(-n2cc(-c3ccncc3)c(-c3ccc(O)c(Cl)c3)n2)c1)Nc1ccc(Cl)c(Cl)c1`, for which the growth is -43% (active).

In the case of `O=C(Nc1ccc(OS(=O)(=O)c2ccccc2)cc1)C12CC3CC(CC(C3)C1)C2`, the growth was 57% (inactive).

On to `COc1ccc(-c2nn(-c3cccc(NC(=O)Nc4ccc(Cl)c(C(F)(F)F)c4)c3)cc2-c2ccncc2)cc1Cl`, for which the growth was -2.96% (active).

As to `COc1ccc(-c2nn(-c3cccc(NC(=O)c4ccc(Cl)c(Cl)c4)c3)cc2-c2ccncc2)cc1Cl`, the growth is 83.7% (inactive).

Turning to `CCOC(=O)CCC(NC(=O)c1ccc(N)cc1)C(=O)OCC` (centres undefined), the growth is 103% (inactive).

Turning to `O=C(Nc1ccccc1)Nc1cccc(-n2cc(-c3ccncc3)c(-c3ccc(O)c(Cl)c3)n2)c1`, the growth was 43.8% (inactive).

In the case of `O=S(=O)(NCCNc1nccc(-c2c(-c3ccc(F)cc3)nc3sccn23)n1)c1ccc2ccccc2c1`, the growth is 71.7% (inactive).

Take `O=C(Nc1cccc(-n2cc(-c3ccncc3)c(-c3ccc(O)c(Cl)c3)n2)c1)c1cc(C(F)(F)F)cc(C(F)(F)F)c1`: the growth is 72.4% (inactive).

Regarding `O=C(N/N=C/c1cc2ccccc2c2ccccc12)c1cc(O)c(O)c(O)c1`, the growth is 41.5% (inactive).

Consider `COc1ccc(-c2nn(-c3cccc(NC(=O)c4cc(C(F)(F)F)cc(C(F)(F)F)c4)c3)cc2-c2ccncc2)cc1Cl`, for which the growth is 73.6% (inactive).

`O=S(=O)(NCCCNc1nccc(-c2c(-c3ccc(F)cc3)nc3sccn23)n1)c1ccc(F)cc1`: the growth was 18.5% (inactive).

For `COc1ccc(-c2nn(-c3cccc(NC(=O)c4ccc(N5CCOCC5)c(C(F)(F)F)c4)c3)cc2-c2ccncc2)cc1Cl`, the growth was 74.3% (inactive).

Regarding `CCCCCCN1CCN(Cc2ccc(N(CC)CC)cc2)C(=O)C1=O`, the growth is 45% (inactive).

Regarding `COc1ccc(Oc2nc(NC3CCCC3)nc(Sc3ccc(OC)cc3)n2)cc1`, the growth is 71.1% (inactive).

As to `COc1ccc(-c2nn(-c3cccc(NC(=O)Nc4cccc(C(F)(F)F)c4)c3)cc2-c2ccncc2)cc1Cl`, the growth was -21.5% (active).

For the compound `COc1ccc(-c2nn(-c3cccc(NC(=O)Nc4ccccc4)c3)cc2-c2ccncc2)cc1Cl`, the growth was 46.4% (inactive).

Turning to `CCOC(=O)c1ccoc1`, the growth is 101% (inactive).

Consider `COc1ccc(/C=C/C(C)=N/OCC(=O)O)cc1`, for which the growth was 113% (inactive).

On to `CN(C)Cc1cn(-c2ncc(-c3ccc(C(F)(F)F)cc3)c(NC3CCCCCC3)n2)nn1`, for which the growth is 97.6% (inactive).

For the compound `COc1cccc(C(=O)Nc2ccc(CN3CCc4nc5cc(OC)c(OC)cc5cc43)cc2)c1`, the growth is 67.3% (inactive).

Turning to `O=[N+]([O-])c1cccc(-c2ncc(-c3ccc(Cl)cc3Cl)[nH]2)c1`, the growth was 63.4% (inactive).

`CCN(CC)CCSCCN(CC)CC`: the growth was 102% (inactive).

For the compound `COc1ccc([N+](=O)[O-])c(C(=O)O)c1`, the growth was 106% (inactive).

`CNc1ncc(-c2ccc(C(F)(F)F)cc2)c(NC2CCCCCC2)n1`: the growth was 89.9% (inactive).

`CN(C)c1ccc(/C=C/C=N/NC(=O)c2cc(O)c(O)c(O)c2)cc1`: the growth was 107% (inactive).

Take `O=C(Nc1cccc(-n2cc(-c3ccncc3)c(-c3ccc(O)c(Cl)c3)n2)c1)c1ccc(N2CCOCC2)c(C(F)(F)F)c1`: the growth was 43.3% (inactive).

Consider `Cc1ccc(CC#N)cc1C`, for which the growth was 103% (inactive).

For the compound `O=c1oc2cc(OS(=O)(=O)c3ccccc3)ccc2c2c1CCCCC2`, the growth is 57.2% (inactive).

Consider `CCOC(=O)C(NC(=O)C(Cl)Cl)C(O)c1ccccc1` (centres undefined), for which the growth is 94.2% (inactive).

`C/C(N)=C(\C#N)C(=O)c1ccccc1`: the growth is 109% (inactive).

Consider `Nc1ncnc2[nH]c(=O)[nH]c12`, for which the growth is 92.3% (inactive).

Turning to `COc1ccc(-c2nn(-c3cccc(NC(=O)c4cccc(C(F)(F)F)c4)c3)cc2-c2ccncc2)cc1Cl`, the growth was 38.2% (inactive).

With `O=C1CC[C@@H]2CCCC[C@@H]2C1`, the growth was 94.6% (inactive).

As to `Cc1ccc(S(=O)(=O)OCCN(CCOS(=O)(=O)c2ccc(C)cc2)c2c[nH]c(=O)[nH]c2=O)cc1`, the growth is 100% (inactive).

On to `FC(F)(F)c1ccc(-c2cnc(-n3cc(COCCN4CCCCC4)nn3)nc2NC2CCCCCC2)cc1`, for which the growth is -79.2% (active).
